Hits are enriched below; roughly 10% of the tested compounds scored in any of these assays.
JMJD2A Tudor = qHTS Assay for Inhibitors of JMJD2A-Tudor Domain; Lysine-specific demethylase 4A (Homo sapiens), O75164; AlphaScreen JMJD2A-Tudor / H3K4me3 peptide binding; Potency, µM (top dose mostly 114 µM), for the others: at the top dose activity change, negative = inhibition, usual class: inhibitors; hit rate 4.4% among 390,000; AID 504339, 2011; note: potency is the fitted concentration of half-maximal effect; % is set by controls: 0 for no effect and ±100 for the full control effect; nearly all actives have a fitted effect of over 50% in size
G9a block = qHTS Assay for Inhibitors of Histone Lysine Methyltransferase G9a; AID 504332, 2011; G9a H3K9 monomethylation, AlphaScreen, 2 h; Potency, µM (series often up to 102 µM), for inactives: at the highest dose activity, negative = inhibition, actives largely listed as inhibitors; hit rate 8.8% among 350,000; Histone-lysine N-methyltransferase EHMT2 (Homo sapiens), Q96KQ7; note: potency is the fitted concentration of half-maximal effect; % is set by controls: 0 for no effect and ±100 for the full control effect; nearly all actives have a fitted effect of over 75% in size
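Compounds were preincubated with 20 nM G9a for 15 min, after which biotinylated H3K9 peptide (500 nM) and SAM (20 uM) started a 2 h room-temperature reaction. Monomethylated product was quantified by antibody-based AlphaScreen chemiluminescence.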
CtBP-E1A inh = qHTS Assay for Inhibitors of the CtBP/E1A Interaction. AlphaScreen GST-E1A/His-CtBP binding, 1536-well; stronger effect = lower value. activity change, % (no concentration beside the values). hit rate 0.49% among 340,000; in the data active = activity change below about -65%; inconclusive = mostly about -30% to -63%; note: % is set by controls: 0 for no effect and ±100 for the full control effect
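Steps: dispense buffer (Tris pH 8.0, NaCl 300 mM, TCEP 1 mM, BSA, Tween 20); add 5X protein mix (GST-E1A, His-CtBP, 125 nM each); pin 23 nL compound; 2 h at 37 °C, dark; add 5X beads (50 ug/mL); 1 h; read.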
HP1b binding inh = HTS for Inhibitors of HP1-beta Chromodomain Interactions with Methylated Histone Tails. Potency, µM (series often up to 114 µM), without a hit: top-dose activity change, negative = inhibition, hits mostly inhibitors. AlphaScreen HP1-beta / biotin-H3K9me3 peptide binding. hit rate 0.56% among 390,000; note: potency is the fitted concentration of half-maximal effect; nearly all actives have a fitted effect of over 70% in size
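AlphaScreen: HP1-beta (50 nM) preformed 30 min with biotin-H3(1-18)K9me3 peptide (50 nM) in PBS pH 7.4, 0.01% Tween-20. Compound added for 30 min at RT, then streptavidin donor/nickel chelate acceptor beads (10 ug/mL) for 30 min.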
Six1-Eya2 blk = qHTS Assay for Inhibitors of the Six1/Eya2 Interaction. AID 651725, 2012. AlphaScreen GST-Six1/His-Eya2 binding, biochemical; stronger effect = lower value. hit rate 0.56% among 360,000. activity change, % (concentration not given with the values); in the data active = activity change below about -65%; inconclusive = mostly about -30% to -63%; note: % is set by controls: 0 for no effect and ±100 for the full control effect
Target sequence (O00167 whole entry, looked up): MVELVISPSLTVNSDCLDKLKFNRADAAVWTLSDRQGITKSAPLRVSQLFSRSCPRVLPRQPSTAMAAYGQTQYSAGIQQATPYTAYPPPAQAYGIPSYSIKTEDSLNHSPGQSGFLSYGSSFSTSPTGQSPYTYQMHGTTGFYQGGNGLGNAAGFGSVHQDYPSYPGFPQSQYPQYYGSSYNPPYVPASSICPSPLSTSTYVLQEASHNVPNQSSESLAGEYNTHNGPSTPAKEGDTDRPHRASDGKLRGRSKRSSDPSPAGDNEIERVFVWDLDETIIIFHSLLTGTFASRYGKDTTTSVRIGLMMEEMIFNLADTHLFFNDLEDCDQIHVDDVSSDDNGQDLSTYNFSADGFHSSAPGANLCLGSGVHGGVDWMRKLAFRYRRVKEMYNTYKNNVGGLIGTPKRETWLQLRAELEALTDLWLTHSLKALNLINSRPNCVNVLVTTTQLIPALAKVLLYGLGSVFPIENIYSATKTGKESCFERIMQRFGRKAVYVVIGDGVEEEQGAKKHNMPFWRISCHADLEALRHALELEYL
Target sequence (Q15475 whole entry, looked up): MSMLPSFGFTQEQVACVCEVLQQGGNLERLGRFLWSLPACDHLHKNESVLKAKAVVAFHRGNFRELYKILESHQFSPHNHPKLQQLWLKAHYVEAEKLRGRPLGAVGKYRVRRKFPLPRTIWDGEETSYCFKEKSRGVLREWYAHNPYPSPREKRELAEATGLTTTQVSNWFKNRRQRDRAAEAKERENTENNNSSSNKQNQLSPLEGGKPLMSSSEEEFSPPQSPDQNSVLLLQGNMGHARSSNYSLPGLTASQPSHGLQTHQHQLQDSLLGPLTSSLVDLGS
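AlphaScreen luminescence read after one hour at 37 °C in darkness. Pin-transferred compounds met GST-Six1 and His-Eya2 protein (5X stock 250 nM/500 nM) plus glutathione donor and Ni-chelate acceptor beads (5X, 50 ug/mL).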
BAZ2B inh = qHTS Assay for Inhibitors of BAZ2B; AID 504333, 2011; AlphaScreen BAZ2B-H3K14Ac peptide displacement; Potency, µM (highest dose often 114 µM), for inactives: at the top dose activity change, negative = inhibition, most hits filed as inhibitors; hit rate 4.4% among 360,000; Bromodomain adjacent to zinc finger domain protein 2B (Homo sapiens), Q9UIF8; note: potency is the fitted concentration of half-maximal effect; % is set by controls: 0 for no effect and ±100 for the full control effect; nearly all actives have a fitted effect of over 60% in size
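Inhibition is scored as reduced AlphaScreen emission. The BAZ2B/b-H3(5-23)K14Ac complex (50 nM each) in PBS pH 7.4, 0.01% Tween-20 meets compound (up to 110 uM) for 30 min at RT before bead addition.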
An asterisk follows results filed as active; ? = inconclusive; · = no result shown; [ ] = dose if it differs, or a comment. Unless noted, calls come from the whole dose curve; as a rule, active = well fitted inhibition curve with a large enough effect; inconclusive = small, poorly fitted or top-dose-only effect; inactive = no such curve, though single readings can be large or run the other way.

SMILES	JMJD2A Tudor	G9a block	CtBP-E1A inh	HP1b binding inh	Six1-Eya2 blk	BAZ2B inh
COc1ccc(C(=O)N2CCCC(Nc3ccc(C)c(C)c3)C2)c(OC)n1 (centres undefined)	-35%	45µM*	-7	-11%	-6	?
Cc1cc(C(=O)NNC(=O)/C=C/c2ccco2)c(C)o1	45µM*	22µM*	-20	?	?	?
CCc1nnc(NS(=O)(=O)c2ccc(N/C=C\C(=O)c3ccc(F)cc3)cc2)s1	-16%	·	·	20%	-7	?
Cc1ccc(C(=O)NC(=S)Nc2ccc3[nH]c(=O)[nH]c3c2)cc1	?	50µM*	-6	12%	-1	7%
O=C(CNc1cccc2ccccc12)N/N=C/c1cccc(Oc2ccccc2)c1	?	10µM*	·	-5%	-20	?
CCC(C)NC(=O)CCCN1C(=O)CCn2nc(-c3cccn3C)cc21 (centres undefined)	-20%	-20%[59 µM]	·	3%[57 µM]	·	-26%
O=C(NCc1ccco1)c1ccc(CS(=O)(=O)Cc2ccc(Cl)cc2)o1	-22%	-34%	2	16%	-1	-11%
Cc1nc(NC(=O)c2ccccc2)sc1-c1csc(Nc2ccc(Cl)cc2)n1	·	45µM*	·	·	·	-38%[57.1 µM]
Cc1cc(F)ccc1S(=O)(=O)NCC(c1ccco1)S(=O)(=O)c1cccs1 (centres undefined)	-6%	13%[59 µM]	·	87%	·	13%
O=[N+]([O-])c1ccc(S(=O)(=O)NN=Cc2ccc3c(c2)OCO3)cc1	-27%	·	-9	0%	0	·
COc1ccccc1/C=C/C=N/N1CCN(Cc2ccccc2)CC1	-17%	11µM*	-16	14%	4	32µM*
COc1ccc(N=Cc2c(O)ccc3ccccc23)cc1	35%	0.79µM*	8	82%	2	-20%
COCCCNCCOc1cc(C(C)C)ccc1C	3.2µM*	?	8	?	5	79µM*
CSc1cccc(NC(=O)C2CC(=O)N(Cc3ccccc3)C2)c1 (centres undefined)	-14%	45µM*	0	38%	4	-19%
O=C(O)c1cccnc1SCC(=O)N1CCCCCC1	-18%	50µM*	43	52%	0	0%
COc1ccccc1N=Cc1c(C)[nH]n(-c2ccc(C)cc2C)c1=O	?	50µM*	2	?	-22	-32%
O=C(Nc1ncn[nH]1)c1ccc(Cl)c(Cl)c1	-19%	?	-1	47%	0	-5%
COC(=O)C1=C[C@@H](C(=O)OC)[C@@H]2C3=C(C(=O)C2(C)C)[C@H](c2ccccc2)[C@@H]2C(=O)N(c4ccccc4)C(=O)[C@@H]2[C@@H]3C1	-19%	·	·	37%	·	·
CC(=O)Nc1ccc(NC(=O)CSc2ccc(-c3ccco3)nn2)cc1	?	28µM*	2	6%	-17	?
CC(C)Cn1c(=O)c2ccccc2n2c(CCC(=O)NCc3ccc(Cl)cc3)nnc12	-1%	-27%[59 µM]	·	15%	·	0%
COc1ccc(NC(=O)c2cc(-c3ccco3)on2)cc1OC	-17%	50µM*	-8	-18%	-10	2%
Fc1ccc2cnc(-c3ccccc3)c(-c3cccc(C(F)(F)F)c3)c2c1	-6%	2%[0.501 µM]	0	54%	1	46%
CCc1cccc(C)c1Nc1c(-c2ccc(SC)cc2)nc2sccn12	?	14µM*	·	?	·	22µM*
Cc1cccc(OCC(=O)Nc2ccc(C(=O)OCc3cc(=O)n4nc(C5CC5)sc4n3)cc2)c1	-1%	0%[12.7 µM]	·	25%	·	-1%
Cc1ccc(NC(=O)Cn2c(=O)n(Cc3ccccc3)c(=O)c3sc4ccccc4c32)cc1	-11%	-11%[59 µM]	·	30%	·	1%
SMILES	JMJD2A Tudor	G9a block	CtBP-E1A inh	HP1b binding inh	Six1-Eya2 blk	BAZ2B inh
Cc1ccc(C)c(-n2[nH]c3c4c(ccc3c2=O)C(=O)c2ccccc2C4=O)c1	?	-7%[59 µM]	-7	50µM*	-3	45µM*
COCCn1nnnc1C(c1ccc(OC)c(OC)c1)N1CCc2ccccc21 (centres undefined)	-35%	?	-7	0%	-7	-39%
CC(=O)Oc1ccc(Cl)cc1/C=C/c1ccc2ccccc2n1	74%	104%[59 µM]	0	223%	24	59%
O=c1[nH]c2ccc(NC(=S)Nc3ccccc3)cc2[nH]1	-9%[57.1 µM]	45µM*	0	-14%	1	14%
CN1CCN(C(=O)c2sc(=S)n(-c3ccccc3)c2N)CC1	100µM*	?	-3	?	5	-7%
CC1CCN(c2[nH]c(=S)c(C#N)c3c2CCCC3)CC1	-6%	32µM*	15	32%	2	8%
CCOc1cc(-c2nc(C)c(C(C)=O)n2O)ccc1OCC(=O)Nc1ccc(F)cc1	-13%	50µM*	5	25%	-5	-4%
Cc1ccc(C)c(NC(=O)N2CCC(N3CCN(Cc4ccc(F)cc4)C(=O)C3=O)CC2)c1	-17%	3%[59 µM]	·	23%	·	-8%
O=C(O)C1CCN(S(=O)(=O)c2cccc3nonc23)CC1	14%	15%	1	31%	1	-15%
NC(N)=NCC1COc2ccccc2O1 (centres undefined)	·	25%[12.7 µM]	·	·	·	·
COc1ccc(NC(=O)c2c(NCc3cccs3)sc3c2CCCC3)c(OC)c1	?	?	·	-4%	·	?
O=C(c1cccs1)c1cn(CCOc2ccc(F)cc2)c2ccccc12	-10%	32%[59 µM]	·	7%	·	-5%
Cc1nc2nc(C)c(NS(=O)(=O)c3ccc(F)cc3)c(=O)n2[nH]1	3%	-1%[59 µM]	·	34%	·	-11%
CC(=O)c1ccc(-c2ccc(C(=O)NCC3CCCO3)o2)cc1 (centres undefined)	-15%	79µM*	-29	34%	-4	4%
O=C(c1cc2ccccc2oc1=O)N1CCN(c2ccc(Cl)cc2)CC1	1%	-6%[59 µM]	·	33%	·	0%
COC(=O)c1ccc(Cl)cc1NC(=O)/C=C/c1ccc(C)o1	-5%	?	1	12%	4	1%
C/C(=N\NC(=O)c1cccc(N/N=C(\C)c2ccco2)c1)c1ccco1	?	35µM*	·	-1%	-6	-30%
CCOC(=O)c1ccc(S(=O)(=O)N2CCN(c3nc(-c4cccs4)nc4ccccc34)CC2)cc1	-9%	·	·	51%	·	·
